# PubChem BioAssay (NCATS)
# Several values for one entry are separate records, joined by “and”; a condition that tells them apart may be missing. Equal values may be shown once. Results filed as inconclusive are left out. A call without a number means that no potency is given here. Activity calls are given as the source filed them. Unless noted, the call rests on the fitted dose curve; in most records, active means well fitted curve in the direction sought with a large enough effect; inconclusive means small, poorly fitted or top-dose-only effect, or another doubt; inactive means no such curve, though single readings can be large; an effect the other way counts as inactive or inconclusive.
# Key:
# [1] = test system: Zika virus NS2B-NS3 protease (unlinked complex); assay: Primary screen GU Rhodamine qHTS for Zika virus inhibitors: Unlinked NS2B-NS3 protease assay (AID 1347159); further: nearly all actives have a fitted effect of over 60% in size; further: potency means the concentration at half of the fitted maximal effect
# In short: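 A qHTS format was used, with compound concentrations ranging up to 114 microM. Each compound was preincubated with 25 nM NS2B-NS3 protease, and the substrate was then added at 1.5 microM. Curves were fitted with a 4-parameter Hill model.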
# [2] = test system: Zika virus NS2B-NS3 protease (linked construct); assay: Primary screen NINDS Rhodamine qHTS for Zika virus inhibitors (AID 1347160); further: nearly all actives have a fitted effect of over 55% in size; further: potency means the concentration at half of the fitted maximal effect
# In short: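 Kinetic fluorescence (Ex 480 nm, Em 540 nm) over 15 min with 1.5 microM Rhodamine110 peptide and 25 nM linked protease.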
# [3] = target: Calcium and integrin-binding protein 1 (Homo sapiens) (UniProt Q99828); assay: Primary qHTS for Identification of Calcium Integrin Binding Protein 1 (CIB1) Competitor (AID 1508620);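 further: GST tagged CIB1 binding a fluorescein labelled alphaIIb integrin peptide tracer; top concentration of the series differs between compounds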
# In short: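 CIB1-GST (1 uM final) and compound incubated 15 min at room temperature before adding FITC-alphaIIb peptide tracer (100 nM final). Competition for binding read by fluorescence polarization (ex 480, em 540) after another 15 min at room temperature.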
# [4] = target: Phospholipid hydroperoxide glutathione peroxidase GPX4 (Homo sapiens) (UniProt P36969); assay: Primary qHTS Assay for Inhibitors of Recombinant Selenoprotein Glutathione Peroxidase 4 (GPX4) (AID 1845192); settings: outcome: dose series up to 50 µM unless noted; further: nearly all actives have a fitted effect of over 65% in size
# In short: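 NADPH consumption, followed by fluorescence at 340/450 nm between 0 and 15 min, reports GPX4 activity via coupled glutathione reductase (100 nM). Enzyme 200 nM was pre-exposed to compound 30 min; 0.5 mM cumene hydroperoxide and 1 mM GSH served as substrates.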
# [5] = target: Luciferin 4-monooxygenase (Photinus pyralis) (UniProt P08659); assay: Primary firefly luciferase (FLuc) qHTS assay for identification of artifact compounds. (AID 1845220); further: nearly all actives have a fitted effect of over 60% in size
# In short: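 FLuc 10 nM; luciferin 10 uM; ATP 10 uM; Tris-acetate pH 7.6, Mg-acetate 10 mM; 15 min RT preincubation; 5 min reaction; luminescence.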
# [6] = test system: Nanoluciferase (engineered Oplophorus gracilirostris luciferase); assay: Primary Nanoluciferase (NLuc) qHTS assay for identification of artifact compounds. (AID 1845222);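 further: NLuc secreted into diluted conditioned medium of S16 cells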
# In short: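 NLuc from S16 cell medium (1:55) plus test compounds, 15 min, room temperature. Luminescence after Nano-Glo (1:100) addition, 5 min.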
# [7] = test system: HaCat; assay: Cytotoxic Profiling of Annotated Libraries Using Quantitative High-Throughput Screening (AID 1296008); settings: Five cell lines viability, CellTiter-Glo ATP luminescence, 48-72 h; max response: stronger effect = lower value; further: nearly all actives have a fitted effect of over 60% in size
# In short: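 Cytotoxicity was measured as CellTiter-Glo ATP luminescence, read after 10 min at room temperature. Compound treatment of the cells lasted 48 or 72 hr at 37 degrees Celsius in a qHTS format.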
# [8] = test system: C33A; assay: Primary qHTS to identify gynecologic anti-cancer compounds using libraries of approved drugs and bioactive compounds (AID 1345084); settings: Gynecologic cancer cell panel viability, ATPlite luminescence, 48 h; series mostly up to 57.5 µM; further: nearly all actives have a fitted effect of over 55% in size
# In short: (§1)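 Luminescence from the ATPlite ATP-monitoring reagent indicates viable cell number; lower signal means cytotoxicity. Cells received compound 16 h after seeding and were exposed for 48 h across five concentrations.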
# [9] = test system: Es-2; assay: as above; settings: Gynecologic cancer cell panel viability, ATPlite luminescence, 48 h; series mostly up to 57.5 µM
# In short: as §1
# [10] = test system: HeLa; assay: as above; settings: Gynecologic cancer cell panel viability, ATPlite luminescence, 48 h; series mostly up to 57.5 µM
# In short: as §1
# [11] = test system: Hek293T; assay: as above; settings: Gynecologic cancer cell panel viability, ATPlite luminescence, 48 h, control line for the selectivity index; series mostly up to 57.5 µM
# In short: as §1
# [12] = test system: JEG-3; assay: as above; settings: Gynecologic cancer cell panel viability, ATPlite luminescence, 48 h; series mostly up to 57.5 µM
# In short: as §1
# [13] = test system: OV90; assay: as above; settings: Gynecologic cancer cell panel viability, ATPlite luminescence, 48 h; series mostly up to 57.5 µM
# In short: as §1
# [14] = test system: Tov-21-G; assay: as above; settings: Gynecologic cancer cell panel viability, ATPlite luminescence, 48 h; series mostly up to 57.5 µM
# In short: as §1
# [15] = test system: Tov112D; assay: as above; settings: Gynecologic cancer cell panel viability, ATPlite luminescence, 48 h; series mostly up to 57.5 µM
# In short: as §1
# [16] = target: Glutathione peroxidase 1 (Homo sapiens) (UniProt P07203); assay: Primary qHTS Assay for Inhibitors of Recombinant Selenoprotein Glutathione Peroxidase 1 (GPX1) (AID 1845191); further: nearly all actives have a fitted effect of over 65% in size; further: potency means the concentration at half of the fitted maximal effect
# In short: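 10 nM GPX1 + cpd, 30 min RT; start w/ 1 mM GSH, 0.5 mM cumene hydroperoxide, 0.5 mM NADPH, 100 nM GR, 0.01% BSA; buffer 50 mM Tris-HCl pH 7.5, 2 mM EDTA, 150 mM NaCl; Fl 340/450, 0 & 15 min.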
# [17] = test system: CASKI; assay: Primary qHTS to identify gynecologic anti-cancer compounds using libraries of approved drugs and bioactive compounds (AID 1345084); settings: Gynecologic cancer cell panel viability, ATPlite luminescence, 48 h; series mostly up to 57.5 µM; further: nearly all actives have a fitted effect of over 55% in size
# In short: as §1
# [18] = Primary qHTS for inhibitors of nuclear receptor binding SET domain protein 2 (NSD2) in an RCH-ACV wild type WT cells (2C) (AID 1645877); further: potency means the concentration at half of the fitted maximal effect; nearly all actives have a fitted effect of over 70% in size
# [19] = Primary qHTS for inhibitors of nuclear receptor binding SET domain protein 2 (NSD2) in an isogenic RCH-ACV NSD2 p.E1099K mutant (9B) (AID 1645876); further: potency means the concentration at half of the fitted maximal effect; nearly all actives have a fitted effect of over 70% in size
# [20] = qHTS drug screen for cell cycle checkpoint inhibitors in PARPi-resistant BRCA-mutant ovarian cancer cell lines. (AID 1963452; calls by dose curve); settings: PEO1/OlaR viability, CellTiter-Glo luminescence, 96 h, stronger effect = lower value
# In short: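 PEO1, PEO4 and PEO1/OlaR ovarian cancer cells, 600 per well, exposed 96 h at 37C to a dilution series. Viability read by CellTiter-Glo luminescence, normalized to DMSO and empty wells; activity summarized as Z-AUC.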
# [21] = measured here: PEO1 parental Z-AUC
# Sequence of Calcium and integrin-binding protein 1 (Homo sapiens) (Q99828 whole entry, looked up): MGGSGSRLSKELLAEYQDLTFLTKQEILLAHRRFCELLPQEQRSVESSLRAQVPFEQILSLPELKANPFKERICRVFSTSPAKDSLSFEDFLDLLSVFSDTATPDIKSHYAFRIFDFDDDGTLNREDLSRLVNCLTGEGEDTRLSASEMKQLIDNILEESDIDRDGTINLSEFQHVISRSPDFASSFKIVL
# Sequence of Glutathione peroxidase 1 (Homo sapiens) (P07203 whole entry, looked up): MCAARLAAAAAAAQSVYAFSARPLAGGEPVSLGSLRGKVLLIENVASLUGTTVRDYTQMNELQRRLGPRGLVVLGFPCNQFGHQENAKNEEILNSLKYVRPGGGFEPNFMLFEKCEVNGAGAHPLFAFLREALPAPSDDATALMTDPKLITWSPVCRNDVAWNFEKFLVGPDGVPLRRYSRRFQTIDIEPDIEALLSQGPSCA
# Sequence of Phospholipid hydroperoxide glutathione peroxidase GPX4 (Homo sapiens) (P36969 whole entry, looked up): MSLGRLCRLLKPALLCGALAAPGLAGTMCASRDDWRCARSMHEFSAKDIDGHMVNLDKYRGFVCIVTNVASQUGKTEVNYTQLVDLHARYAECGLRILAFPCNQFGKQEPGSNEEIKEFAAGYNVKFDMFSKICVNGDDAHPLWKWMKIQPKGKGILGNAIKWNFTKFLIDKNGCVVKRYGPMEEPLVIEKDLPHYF
smiles,measurement,setting,value
CC(C)CCC[C@@H](C)[C@H]1CC[C@H]2[C@@H]3CC=C4C[C@@H](OC(=O)NCCN(C)C)CC[C@]4(C)[C@H]3CC[C@]12C,Potency,[1],inactive
same,Potency,[2],inactive
same,outcome,[3],inactive
same,Potency,[4],inactive
same,Potency,[5],inactive
same,Potency,[6],inactive
same,max response,[7],-22.1% (inactive)
same,Potency,[8],inactive
same,Potency,[9],inactive
same,Potency,[10],inactive
same,Potency,[11],inactive
same,Potency,[12],inactive
same,Potency,[13],inactive
same,Potency,[14],inactive
same,Potency,[15],inactive
CC1CCN(c2cc(NC(=O)c3ccccc3)ncn2)CC1,Potency,[1],inactive
same,Potency,[2],inactive
same,outcome,[3],inactive
same,Potency,[16],inactive
same,Potency,[4],inactive
same,Potency,[6],inactive
same,Potency,[8],inactive
same,Potency,[17],inactive
same,Potency,[9],inactive
same,Potency,[10],inactive
same,Potency,[11],inactive
same,Potency,[12],inactive
same,Potency,[13],inactive
same,Potency,[14],inactive
same,Potency,[15],inactive
C/C=C(/COC(=O)/C(C)=C/C)C(=O)OC/C=C/c1ccc(OC)cc1,Potency,[1],inactive
same,Potency,[2],inactive
same,outcome,[3],inactive
same,Potency,[16],inactive
same,Potency,[4],inactive
same,Potency,[5],inactive
same,Potency,[6],inactive
same,outcome,[7],inactive
same,Potency,[8],inactive
same,Potency,[17],inactive
same,Potency,[9],inactive
same,Potency,[10],inactive
same,Potency,[11],inactive
same,Potency,[12],inactive
same,Potency,[13],inactive
same,Potency,[14],inactive
CC1CCC2C(C)(C)C(O)CCC2(C)C12Cc1c(O)cc3c(c1O2)CN(C(CCCN=C(N)N)C(=O)O)C3=O (stereo unspecified),Potency,[1],inactive
same,Potency,[2],inactive
same,outcome,[3],inactive
same,Potency,[18],8.93 µM (active)
same,Potency,[16],inactive
same,Potency,[4],inactive
same,Potency,[6],inactive
same,outcome,[7],inactive
same,Potency,[8],inactive
same,Potency,[17],inactive
same,Potency,[9],inactive
same,Potency,[10],inactive
same,Potency,[12],inactive
same,Potency,[13],inactive
same,Potency,[14],inactive
CC(C)N(CCCNC(=O)Nc1ccc(C(C)(C)C)cc1)C[C@H]1O[C@@H](n2cc(Br)c3c(N)ncnc32)[C@H](O)[C@@H]1O,Potency,[1],inactive
same,Potency,[2],inactive
same,outcome,[3],inactive
same,Potency,[19],12.9 µM (active) and 16.6 µM (active)
same,Potency,[18],12.9 µM (active) and 14.8 µM (active)
same,Potency,[16],inactive
same,Potency,[4],inactive
same,Potency,[5],inactive
same,Potency,[6],inactive
same,Z-AUC,[20],0.222 (inactive)
same,Z-AUC,[20]; [21],0.00626
same,Z-AUC,[20]; measured here: PEO4 Z-AUC,-0.104
same,max response,[7],-3.75% (inactive)
same,Potency,[8],inactive
same,Potency,[17],inactive
same,Potency,[9],inactive
same,Potency,[10],inactive
same,Potency,[11],inactive
same,Potency,[12],inactive
same,Potency,[13],inactive
same,Potency,[14],inactive
same,Potency,[15],inactive
C[C@@H](c1nc(-c2ccc(C#N)cc2)cs1)[C@](O)(Cn1cncn1)c1cc(F)ccc1F,Potency,[1],inactive
same,Potency,[2],inactive
same,outcome,[3],inactive
same,Potency,[19],8.17 µM (active)
same,Potency,[18],11.5 µM (active)
same,Potency,[4],inactive
same,Potency,[5],inactive
same,Potency,[6],inactive
same,outcome,[7],inactive
same,Potency,[8],inactive
same,Potency,[17],inactive
same,Potency,[9],inactive
same,Potency,[10],inactive
same,Potency,[11],inactive
same,Potency,[12],inactive
same,Potency,[13],inactive
same,Potency,[14],inactive
same,Potency,[15],inactive
COc1cc(-c2cc(-c3ccc(N4CCNCC4)cc3)cnc2C)cc(OC)c1OC,Potency,[1],inactive
same,Potency,[2],inactive
same,outcome,[3],inactive
same,Potency,[19],9.34 µM (active)
same,Potency,[18],7.42 µM (active)
same,Potency,[16],inactive
same,Potency,[4],inactive
same,Potency,[5],inactive
same,Potency,[6],inactive
same,Z-AUC,[20],-1.12 (inactive)
same,Z-AUC,[20]; [21],-0.592
same,Z-AUC,[20]; measured here: PEO4 Z-AUC,-0.59
same,outcome,[7],inactive
same,Potency,[8],inactive
same,Potency,[17],inactive
same,Potency,[9],inactive
same,Potency,[10],inactive
same,Potency,[11],inactive
same,Potency,[12],inactive
same,Potency,[14],inactive
same,Potency,[15],inactive
COc1cc(O)ccc1OCCNCC(O)COc1cccc2[nH]c3ccccc3c12 (stereo unspecified),Potency,[1],inactive
same,Potency,[2],inactive
same,outcome,[3],inactive
same,Potency,[19],20.5 µM (active)
same,Potency,[18],20.5 µM (active)
same,Potency,[16],inactive
same,Potency,[4],inactive
same,Potency,[5],inactive
same,Potency,[6],inactive
same,outcome,[7],inactive
same,Potency,[8],inactive
same,Potency,[17],inactive
same,Potency,[9],inactive
same,Potency,[10],inactive
same,Potency,[11],inactive
same,Potency,[12],inactive
same,Potency,[13],inactive
same,Potency,[14],inactive
same,Potency,[15],inactive
CC(C)(C)c1ccc(CNC(=S)NCc2ccc(NS(C)(=O)=O)c(F)c2)cc1,Potency,[2],inactive
same,outcome,[3],inactive
same,Potency,[19],20.5 µM (active)
same,Potency,[18],12.9 µM (active)
same,Potency,[16],14.3 µM (active)
same,Potency,[4],inactive
same,Potency,[5],inactive
same,Potency,[6],inactive
same,max response,[7],-44.1% (inactive)
same,Potency,[8],inactive
same,Potency,[17],inactive
same,Potency,[9],inactive
same,Potency,[10],inactive
same,Potency,[11],inactive
same,Potency,[13],inactive
same,Potency,[14],inactive
same,Potency,[15],inactive
CN(Cc1ccc(C(=O)O)cc1)c1ccc(OCc2c(-c3c(Cl)cccc3Cl)noc2C2CC2)nc1C(F)(F)F,Potency,[1],2 µM (active)
same,Potency,[2],2.51 µM (active)
same,outcome,[3],inactive
same,Potency,[5],inactive
same,Potency,[6],inactive
same,Potency,[8],inactive
same,Potency,[17],inactive
same,Potency,[9],inactive
same,Potency,[10],inactive
same,Potency,[11],inactive
same,Potency,[12],inactive
same,Potency,[13],inactive
same,Potency,[14],inactive
same,Potency,[15],inactive
C=C1CC[C@@H]2[C@](C)(CO)[C@H](O)CC[C@@]2(C)[C@@H]1C/C=C1/C(=O)OC[C@@H]1O,Potency,[1],inactive
same,Potency,[2],inactive
same,outcome,[3],inactive
same,Potency,[4],inactive
same,Potency,[5],inactive
same,Potency,[6],inactive
same,outcome,[7],inactive
same,Potency,[9],inactive
same,Potency,[10],inactive
same,Potency,[12],inactive
same,Potency,[13],inactive
O=S(=O)(c1cccc2ccccc12)n1ccc2ccc(N3CCN4CCCC4C3)cc21 (stereo unspecified),Potency,[1],inactive
same,Potency,[2],inactive
same,outcome,[3],inactive
same,Potency,[19],14.5 µM (active)
same,Potency,[18],14.5 µM (active)
same,Potency,[4],inactive
same,Potency,[5],inactive
same,Potency,[6],inactive
same,max response,[7],4.67% (inactive)
same,Potency,[8],inactive
same,Potency,[17],inactive
same,Potency,[9],inactive
same,Potency,[10],inactive
same,Potency,[11],inactive
same,Potency,[12],inactive
same,Potency,[13],inactive
same,Potency,[14],inactive
same,Potency,[15],inactive
